Results from PubChem BioAssay (NCI).
This is part of a sample that, as a whole, favours compounds with a hit. Of some 83,000 tested, about 20% had one in any assay.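 Percent growth is the endpoint: 0 to 100 indicates growth inhibition (40 means 60% inhibition), 0 means no net growth, and negative values indicate cell death.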 Values without a mark were called inactive. Activity calls are given as the source filed them. The calls were made as follows: active = growth percent below 10; inactive = the rest.

Tests used:
Assay in all cases: NCI-60 one-dose screen, 48 h (100 = growth as untreated, 0 = no growth, -100 = all killed)
SR leukemia = details: 10 µM unless noted
RPMI-8226 leukemia = details: 10 µM unless noted
OVCAR-8 ovarian = details: 10 µM unless noted
OVCAR-5 ovarian = details: 10 µM unless noted
OVCAR-4 ovarian = details: 10 µM unless noted
SK-OV-3 ovarian = details: 10 µM unless noted
IGROV1 ovarian = details: 10 µM unless noted
OVCAR-3 ovarian = details: 10 µM unless noted
HS 578T breast = details: 10 µM
NCI/ADR-RES ovarian = details: 10 µM unless noted

Row | SMILES | growth (SR leukemia) | growth (RPMI-8226 leukemia) | growth (OVCAR-8 ovarian) | growth (OVCAR-5 ovarian) | growth (OVCAR-4 ovarian) | growth (SK-OV-3 ovarian) | growth (IGROV1 ovarian) | growth (OVCAR-3 ovarian) | growth (HS 578T breast) | growth (NCI/ADR-RES ovarian)
1 | CC(C)C1CCC(C)C(C2(C#N)C(N)=NC(N)=C2C#N)C1=O (stereo not given) | 102% | 89% | 106% | 103% | 90.8% | 107% | 94.4% | 98% | 101% | 97.1%
2 | CCc1cc2c(c3ccc(C(=O)CBr)cc13)CCCC2 | 91.7% | 113% | 105% | 91.1% | 110% | 103% | 99.1% | 102% | 98.8% | 93.5%
3 | CCCc1cc2cc(-n3nc(C)c4c3CC(C)(C)CC4=O)cc(NC3CCC(O)CC3)c2c(=O)[nH]1 (stereo not given) | 23.8% | 15.2% | 33% | 50.5% | 64.7% | 6.8% (active) | 36.9% | 23.2% | 47.4% | 45.5%
4 | CN1CCN(CC(=O)Nc2ccc(-c3nc4ccccc4s3)cc2)CC1 | 6.26% (active) | 88.1% | 91.3% | 72.9% | 87.3% | 94.2% | 80.6% | 99.2% | 93.7% | 85.6%
5 | CC/C=C\C[C@H]1C/C=C2/C(=O)C=C[C@@H]2C/C=C\CCCC(=O)O1 | 0.487% (active) | -19.1% (active) | 10% (active) | 21.7% | 10.6% | 60.2% | -26.7% (active) | -47.3% (active) | 36.4% | -1.72% (active)
6 | O=S1(=O)OC(c2ccc(O)c(Cl)c2)(c2ccc(O)c(Cl)c2)c2ccccc21 | 112% | 104% | 87.5% | 96.5% | 99.8% | 101% | 91.2% | 116% | 97% | 105%
7 | COc1ccc2c(CCC(c3ccccc3)c3ccccc3)c3[n+](cc2c1OC)CCc1cc2c(cc1-3)OCO2 | -29.9% (active) | -9.79% (active) | 2.77% (active) | 29% | 13.3% | -12.8% (active) | 22.9% | -0.03% (active) | 20.7% | 78.9%
8 | COc1ccc(-c2cnc(-c3ccc(Cl)cc3)[nH]2)cc1OC | 42.7% | 33.1% | 98.9% | 98.2% | 89.9% | 94.6% | 52.5% | 103% | 93.5% | 106%
9 | CCCCCCCCCNCCCCCCCCC | -22.9% (active) | -22.4% (active) | 73.5% | 63.5% | 29.2% | 92.6% | 50.8% | 86% | 83.7% | 68.3%
10 | CSc1nc2ncncc2[nH]1 | 95.2% | 201% | 104% | 93.9% | 102% | 113% | 76.1% | 109% | 74.8% | 106%
11 | Cc1cc(O)cc(-c2c(-c3ccnc(-c4cccnc4)c3)cnn2C)c1 | 42.2% | 51.1% | 73.5% | 54.9% | 60.9% | 69.3% | 58.8% | 79.4% | 58.9% | 67.2%
12 | N#CC(C#N)=NO | 97.1% | 101% | 103% | 104% | 113% | 89.1% | 101% | 111% | 99.6% | 100%
13 | COc1cc(-c2cc(-c3ccc(Nc4ccnc5cc(Cl)ccc45)cc3)nc(N3CCOCC3)n2)cc(OC)c1OC | -10.7% (active) | -5.21% (active) | 9.73% (active) | 55.5% | -48.3% (active) | 98.6% | 1.69% (active) | -47.7% (active) | 3.06% (active) | 9.9% (active)
14 | CC(=O)C1=C(C)NC(SCc2nnc(-c3ccc(C)cc3)o2)=NC1c1ccc(F)cc1 (stereo not given) | 80.9% | 83.7% | 97% | 89.6% | 108% | 108% | 89% | 105% | 112% | 98.2%
15 | Cc1cc2c(-c3nc4ccccn4c3Nc3cccc4ccccc34)c(O)c(O)cc2c(O)c1-c1c(C)cc2c(-c3nc4ccccn4c3Nc3cccc4ccccc34)c(O)c(O)cc2c1O | 27.5% | 14.5% | 39.8% | 66.8% | 56% | 24.2% | 47.8% | 68.3% | 39.7% | 81.6%
16 | COc1cc(NC2CCC(=O)N2c2ccc(Cl)cc2Cl)cc(OC)c1OC (stereo not given) | 95.6% | 102% | 103% | 99.5% | 101% | 102% | 105% | 101% | 102% | 99.5%
17 | CCCCCCCC(=O)SCC/C=C/[C@@H]1CC(=O)NCc2cccc(n2)C2=N[C@@](C)(CS2)C(=O)N[C@@H](C(C)C)C(=O)O1 | 13.7% | 14.3% | 7.64% (active) | 6.82% (active) | 18.3% | -31.4% (active) | 3.42% (active) | -26.5% (active) | 15.4% | 6.46% (active)
18 | COc1ccc(C2CC(=O)c3c(O)c(OC)c(OC)c(OC)c3O2)cc1O (stereo not given) | 22.7% | 34.3% | 26.8% | 81.1% | 47.9% | 40% | 48.2% | -5.96% (active) | 14.8% | 3.97% (active)
19 | Fc1ccc(NCc2cn(-c3ccccc3)nc2-c2ccc(OCc3ccccc3)cc2)cc1Cl | 96.1% | 98% | 105% | 86.6% | 97.5% | 82.3% | 96.9% | 97.3% | 104% | 95.4%
20 | NC(=O)N1N=C(c2ccc(Cl)cc2)CC1c1cn(-c2ccccc2)nc1-c1ccc(Cl)cc1 (stereo not given) | 67.3% | 70.9% | 36.8% | 94.6% | 14% | 50.9% | 68.8% | 78.1% | 50.8% | 47.8%
21 | CC1(O)CCC(Nc2cc(-c3ccc(C(F)(F)F)cc3)c(C#N)c3nc4ccccc4n23)CC1 (stereo not given) | 79.4% | 56.8% | 78.3% | 99% | 55.2% | 68.6% | 79.3% | 81.4% | 74.4% | 61.8%
22 | C=CCC(=O)N[C@H](/C=C/C(=O)O)Cc1ccc(-c2cc(Cl)cc(Cl)c2)cc1 | 82% | 96.6% | 92.7% | 92% | 98.6% | 87.3% | 114% | 108% | 97% | 107%
23 | Cc1cc(C)n(CC(=O)Nc2ccc(-c3nc4ccccc4s3)cc2)n1 | 99.4% | 97.2% | 99.7% | 105% | 97.8% | 114% | 97.4% | 101% | 113% | 103%
24 | CCc1nc2ccc(Cc3ccc(C(=O)NO)cc3)cc2c(=O)n1CCc1ccccc1 | 2.05% (active) | 6.11% (active) | -31% (active) | 1.71% (active) | -7.64% (active) | -26.9% (active) | -56.7% (active) | -37.1% (active) | 14.9% | -17.3% (active)
25 | CCOC(=O)C1=C(C)NC(=O)NC1c1cc(=O)oc2ccc(C)cc12 (stereo not given) | 97.1% | 97.5% | 102% | 107% | 106% | 104% | 103% | 110% | 109% | 102%
